Results filed as inconclusive are left out. The source made the active and inactive calls. Calls follow the shape of the dose curve; as a rule, active = well fitted inhibition curve with a large enough effect; inconclusive = small, poorly fitted or top-dose-only effect; inactive = flat fitted curve, though single readings scatter.
Tests used:
Assay in all cases: qHTS profiling for inhibitors of Plasmodium falciparum proliferation (AID 504749); also: nearly all actives have a fitted effect of over 60% in size
Conditions in all cases: P. falciparum in erythrocytes, SYBR Green DNA, 72 h; series mostly up to 28.7 µM
CP262 = system: CP262
Procedure, shortened: (§1)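 Quantitative HTS: compounds pinned into medium, infected erythrocytes added (0.3% parasitemia, 2.5% hematocrit), 72 h culture at 37 C under 5% CO2. Saponin/Triton lysis with SYBR Green I, overnight RT, then fluorescence read.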

CP265 = system: CP265
Procedure, shortened: as §1

CP266 = system: CP266
Procedure, shortened: as §1

CP268 = system: CP268
Procedure, shortened: as §1

CP269 = system: CP269
Procedure, shortened: as §1

CP286 = system: CP286
Procedure, shortened: as §1

CP291 = system: CP291
Procedure, shortened: as §1

CP297 = system: CP297
Procedure, shortened: as §1

CP305 = system: CP305
Procedure, shortened: as §1

CP315 = system: CP315
Procedure, shortened: as §1

CP325 = system: CP325
Procedure, shortened: as §1

CP329 = system: CP329
Procedure, shortened: as §1

DFO2036 = system: DFO2036
Procedure, shortened: as §1

DIV14 = system: DIV14
Procedure, shortened: as §1

DIV17 = system: DIV17
Procedure, shortened: as §1

DIV30 = system: DIV30
Procedure, shortened: as §1

Dd2 = system: Dd2
Procedure, shortened: as §1

ECU = system: ECU
Procedure, shortened: as §1

FAB9 = system: FAB9
Procedure, shortened: as §1

GB4 = system: GB4
Procedure, shortened: as §1

HB3 = system: HB3
Procedure, shortened: as §1

ICS = system: ICS
Procedure, shortened: as §1

JCK = system: JCK
Procedure, shortened: as §1

N140 = system: N140
Procedure, shortened: as §1

P93_24 = system: P93_24
Procedure, shortened: as §1

P94_40 = system: P94_40
Procedure, shortened: as §1

PAD = system: PAD
Procedure, shortened: as §1

PC15 = system: PC15
Procedure, shortened: as §1

PC49 = system: PC49
Procedure, shortened: as §1

SC27B = system: SC27B
Procedure, shortened: as §1

TAB109 = system: TAB109
Procedure, shortened: as §1

TAB113 = system: TAB113
Procedure, shortened: as §1

TAB165 = system: TAB165
Procedure, shortened: as §1

W2 = system: W2
Procedure, shortened: as §1

Measured: Potency

CCCC[C@H]1C(=O)N(c2ccccc2)N(c2ccc(O)cc2)C1=O
inactive: all assays above

— PubChem BioAssay (NCATS)
